Laboratory results as given in PubChem BioAssay.
Unmarked numbers belong to inactive results. The source made the active and inactive calls. Cut-off read from the data, not from the text of the source, unless noted: active = inhibition above about 42%; inactive = the rest.

Columns and labels:
[1] = StAR promoter reporter inhibitors, counter-screen for LRH-1 inverse agonist project, cell-based, luminescence, high throughput (AID 651611; in the data active = inhibition above about 28%); settings: StAR promoter luciferase reporter counterscreen, at 3.6 µM, hits give high values
[2] = biological target: Nuclear receptor subfamily 5 group A member 2 (Homo sapiens) (UniProt O00482); test: NR5A2 activity suppression in reporter cells – cell-based, luminescence, confirmation (AID 651613); settings: cell-based LRH-1 luciferase reporter, inverse agonism; at 3.6 µM; hits give high values;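 note: HEK293T cells co-transfected with LRH-1 and StAR promoter luciferase reporter; 0% = vehicle wells and 100% = parental cells lacking receptor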
[3] = biological target: Steroidogenic factor 1 (Homo sapiens) (UniProt Q13285); test: inverse agonism at SF1 nuclear receptor – cell-based, luminescence, high throughput, counter-screen for LRH-1 inverse agonist project (AID 651614; in the data active = inhibition above about 44%;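 note: cells cotransfected with StAR promoter reporter and SF1 expression vector; 0% = vehicle on cells with receptor and 100% = vehicle on cells lacking receptor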); settings: cell-based SF1 luciferase reporter, at 3.6 µM, hits give high values
[4] = compounds suppressing VP16-driven luciferase signal – cell-based, luminescence, high throughput, counter-screen for LRH-1 inverse agonist project (AID 651615; in the data active = inhibition above about 33%); settings: Gal4-VP16 luciferase reporter cells, at 3.6 µM, hits give high values

Chain of Nuclear receptor subfamily 5 group A member 2 (Homo sapiens) (O00482 whole entry, looked up): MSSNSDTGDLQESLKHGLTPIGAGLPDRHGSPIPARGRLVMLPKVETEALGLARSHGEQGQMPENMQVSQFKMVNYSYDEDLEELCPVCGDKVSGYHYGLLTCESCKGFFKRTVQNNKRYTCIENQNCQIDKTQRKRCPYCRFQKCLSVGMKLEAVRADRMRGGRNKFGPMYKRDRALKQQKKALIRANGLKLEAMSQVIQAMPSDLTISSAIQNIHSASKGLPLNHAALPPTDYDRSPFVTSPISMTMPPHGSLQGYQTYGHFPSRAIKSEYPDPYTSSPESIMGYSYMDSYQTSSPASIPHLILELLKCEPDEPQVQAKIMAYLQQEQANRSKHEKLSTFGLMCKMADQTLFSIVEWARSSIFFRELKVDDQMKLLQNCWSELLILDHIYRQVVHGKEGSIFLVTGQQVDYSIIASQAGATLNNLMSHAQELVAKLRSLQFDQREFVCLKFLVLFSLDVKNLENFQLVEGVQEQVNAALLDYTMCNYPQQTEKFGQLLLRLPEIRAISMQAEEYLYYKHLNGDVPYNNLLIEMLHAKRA
Chain of Steroidogenic factor 1 (Homo sapiens) (Q13285 whole entry, looked up, the tested form may be a part): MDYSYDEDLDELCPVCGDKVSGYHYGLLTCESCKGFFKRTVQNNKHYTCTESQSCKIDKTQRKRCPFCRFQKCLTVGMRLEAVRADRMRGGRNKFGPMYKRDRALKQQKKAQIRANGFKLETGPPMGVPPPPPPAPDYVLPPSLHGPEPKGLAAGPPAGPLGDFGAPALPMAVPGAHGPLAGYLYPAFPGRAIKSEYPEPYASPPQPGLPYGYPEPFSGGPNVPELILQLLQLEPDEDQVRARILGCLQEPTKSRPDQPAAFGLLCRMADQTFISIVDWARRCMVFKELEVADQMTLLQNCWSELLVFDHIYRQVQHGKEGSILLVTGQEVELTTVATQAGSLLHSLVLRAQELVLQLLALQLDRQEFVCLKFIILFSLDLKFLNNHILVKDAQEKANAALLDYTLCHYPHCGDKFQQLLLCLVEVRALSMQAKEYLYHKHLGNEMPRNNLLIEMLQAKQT

Compound | inhibition [1] | inhibition [2] | inhibition [3] | inhibition [4]
Cc1cccc(CSC(Nc2ccc(F)cc2)=C(C#N)C#N)c1 | -5.34% | 35% | 29.4% | 17.7%
COc1ccc(CCNC(=O)CSc2nc3[nH]ncc3c(=O)n2-c2ccc(C)c(Cl)c2)cc1OC | 13.2% | 61.3% (active) | 56.5% (active) | -6.41%
CCOC(=O)c1c(NC(=O)/C=C/C(=O)O)sc(C)c1-c1ccc(Cl)cc1 | 6.09% | 59.2% (active) | 48.9% (active) | 5.25%
COc1cccc(C(NC(C)=O)c2ccc3cccnc3c2O)c1 (configuration not stated) | 74.9% (active) | 89.8% (active) | 76.5% (active) | 76.3% (active)
CCN(CC)c1ccc(NC(=O)CSc2nnc(N)s2)cc1C | -2.14% | 57.1% (active) | 51.4% (active) | -4.26%
Oc1ccc2ccccc2c1C=NCc1ccccc1 | 22.8% | 15.3% | 16.9% | 3.34%
O=C(COc1ccc2c3c(c(=O)oc2c1)CCCC3)NCCN1CCOCC1 | 0.51% | 41.4% (active) | 23.5% | -1.02%
CCOc1cc2c(cc1OCC)C(c1ccc(OC)cc1)N(c1ccccc1)C(=O)C2 (configuration not stated) | -4.63% | 3.16% | -5% | -4.52%
Cc1c(NC(=O)C(C)OC(=O)c2ccc([N+](=O)[O-])s2)c(=O)n(-c2ccccc2)n1C (configuration not stated) | 20% | 23.3% | 19.4% | -10.5%
O=C(Nc1ccc(NC(=O)c2ccc([N+](=O)[O-])o2)cc1Cl)c1ccco1 | 19.6% | 59.8% (active) | 73% (active) | -20.2%
O=C1c2cc(F)ccc2-n2c1nc1ccccc1c2=O | 50.5% (active) | 72.4% (active) | 73.9% (active) | 67.9% (active)
COCC(C)n1c(-c2ccc3c(c2)NC(=O)CO3)csc1=Nc1ccc(OC(F)F)cc1 (configuration not stated) | 10.3% | 79.3% (active) | 69.3% (active) | 34.4% (active)
CCN(CC)C(=O)CSc1nc2ccc(NC(=O)CSc3nccn3C)cc2s1 | -37.7% | 0.81% | 7.59% | -9.75%
CC(=O)/C(=N/Nc1ccccc1[N+](=O)[O-])N1CCCc2ccccc21 | 17.5% | 49.2% (active) | 52.1% (active) | 22.7%
CCN(CC)S(=O)(=O)c1cc(NC(=O)CCCOc2ccc(C(C)=O)cc2)ccc1C | 2.6% | 42.6% (active) | 19.8% | 21.1%
Cc1cc(C)nc(N/N=C/c2ccc([N+](=O)[O-])o2)n1 | 8.46% | 57.7% (active) | 42.5% | -4.48%
O=c1c2ccccc2c(C=Nc2ccccc2O)c(O)n1-c1nccs1 | 5.33% | 46.1% (active) | 35.1% | -7.97%
COc1ccc(C2=CC(=O)CC(C)(C)C2)cc1OC | -7.16% | 59.1% (active) | 51.9% (active) | 11.7%
Cc1cc(C)c2nc(NC(=O)c3ccc([N+](=O)[O-])o3)sc2c1 | -2.6% | 50.8% (active) | 53.7% (active) | -14.5%
COc1ccc(/C=N/OCC(=O)NC(c2ccccc2)c2ccccc2)cc1OC | 30.5% (active) | 72.7% (active) | 66.4% (active) | 54.7% (active)
COC(=O)c1ccc(CNC(=O)COC(=O)c2cc(Cl)nc(Cl)c2)cc1 | 11.2% | 52.4% (active) | 37.1% | 11.2%
CCOCC(=O)Nc1cccc(C(=O)OCC)c1 | -6.06% | 36.9% | 28.2% | 2.72%
O=C(CNc1cccc2ccccc12)N/N=C/c1ccc([N+](=O)[O-])o1 | 27.6% | 56.1% (active) | 56% (active) | 39.9% (active)
C#CCN(C[C@@H]1[C@@H](OC(=O)NCC2CCCCC2)[C@@H](OC(=O)NCC2CCCCC2)Cn2c(=O)ccc(=O)n21)S(=O)(=O)c1ccc(C)cc1 | 38.3% (active) | 62.4% (active) | 74.5% (active) | 70.8% (active)
Cc1ccc(S(=O)(=O)Nc2ccc3c(c2)n(C)c(=O)n3C)cc1 | 40.1% (active) | 48.8% (active) | 38.3% | -96.8%
O=C(CCl)N1CCN(C(=O)C2COc3ccccc3O2)CC1 (configuration not stated) | 18.7% | 57.3% (active) | 57.3% (active) | -13.5%
Cc1cc2oc(=O)cc(-c3ccccc3)c2c(C)c1-c1ccc(N(C)C)cc1 | 0.45% | 52% (active) | 51.3% (active) | 12.6%

Compound | inhibition [1] | inhibition [2] | inhibition [3] | inhibition [4]
Cc1ccc(N2C(=O)C(Cl)=C(N3CCN(C)CC3)C2=O)c(C)c1 | 13.1% | 50.3% (active) | 39% | -9.83%
CCOc1ccc(C(=O)c2cc([N+](=O)[O-])ccc2Cl)cc1 | 12.6% | 42.3% (active) | 39.5% | -1.79%
COc1ccc(-c2cc3nc(-c4ccccc4)cc(N4CCN(C(C)=O)CC4)n3n2)cc1 | 32.4% (active) | 31.1% | 39.3% | -11.9%
COc1ccc(Nc2nc(Nc3ccc(OC)cc3)nc(SC3=NCCS3)n2)cc1 | 19.6% | 53.3% (active) | 53.4% (active) | 4.27%
COCc1cc(C)nc(SCC(=O)Nc2cc3c(cc2C#N)OCO3)c1C#N | -4.84% | 45.3% (active) | 47.2% (active) | -12.4%
CCOC(=O)c1cc(-c2ccncc2)nc2c1c(C)nn2-c1ccccn1 | 14.2% | 44.6% (active) | 48% (active) | 13.1%
CC(=O)c1ccc(NC(=S)Nc2cccc3cnccc23)cc1 | 3.88% | 5.22% | 4.69% | 7.24%
O=C(CCl)Nc1ccc(S(=O)(=O)NC2=NCCCCC2)cc1 | 41.5% (active) | 62% (active) | 61% (active) | 17.7%
O=C(CSc1ncnc2c1cnn2Cc1ccccc1)Nc1ccc2c(c1)OCCO2 | 2.88% | 61.3% (active) | 54% (active) | 2.68%
COc1cc(/C=C2/SC(=Nc3ccc(O)cc3)NC2=O)ccc1O | 38.7% (active) | 48.5% (active) | 43.5% (active) | -31.2%
COc1ccc2c(/C=C/c3cc[n+](C)cc3)c[nH]c2c1 | 28.7% (active) | 64.1% (active) | 56.3% (active) | 50.9% (active)
O=C(OCC(=O)N1CCN(C(=O)COC(=O)c2ccc(O)cc2O)CC1)c1ccc(O)cc1O | 14.4% | 61% (active) | 61.2% (active) | 3.8%
Nc1ccccc1Nc1ccncc1[N+](=O)[O-] | 0.62% | 55.8% (active) | 63.3% (active) | -1.54%
N#Cc1ccccc1NC(=O)c1ccccc1OCC(=O)Nc1ccc2c(c1)oc1ccccc12 | 13.3% | 33.9% | 23.9% | 4.76%
COc1cc(NC(=O)Cn2ccsc2=N)c(C)cc1[N+](=O)[O-] | 11.8% | 49.5% (active) | 58% (active) | -0.82%
Cc1nc2ccccc2n1/N=C/c1ccc([N+](=O)[O-])o1 | 16.3% | 70.9% (active) | 68.1% (active) | 15%
Cc1ccc(SCc2ccc(C(=O)NCc3ccncc3)cc2)cc1 | -0.78% | 55.9% (active) | 53.1% (active) | -0.6%
COC(=O)CNc1nc(-c2cccnc2)nc2ccccc12 | 16.8% | 44.6% (active) | 42.2% | -0.85%
CC(=O)NC12CC3CC(C1)CC(C(=O)Nc1nc4ccc(S(C)(=O)=O)cc4s1)(C3)C2 | 11.2% | 50.8% (active) | 45.2% (active) | -1.09%
Cc1cc(NC(=O)C(Cl)Cl)cc2c1OCO2 | 10.4% | 59.2% (active) | 45.6% (active) | -10.1%
O=C(CSc1nnc(CNC(=O)c2c(F)cccc2F)o1)Nc1ccc2c(c1)OCCO2 | 9.56% | 44.6% (active) | 54.6% (active) | -8.58%
COc1ccc(CCNC(=O)COC(=O)C23CC4CC(CC(C4)C2)C3)cc1 | 17.5% | 57% (active) | 48.7% (active) | 1.82%
Cc1sc(NC(=S)NC(=O)CCc2ccccc2)c(C(N)=O)c1C | 54% (active) | 35.5% | 38.1% | 11.8%
COC(=O)c1ccc(NC(=O)CSc2ccc(-c3ccccn3)nn2)cc1 | -13.3% | 52.9% (active) | 41.7% | -18%
CCn1c(SCC(=O)Nc2ccc(N3CCOCC3)cc2)nnc1-c1ccco1 | 3.02% | 58% (active) | 47.3% (active) | 10.2%
Cc1ccccc1-c1nnc(SCC(=O)Nc2cccc(C)c2C)o1 | -7.62% | 24.8% | 26.9% | -3.77%
